Bioassay records from PubChem.
PriA SSB inh – blocks PriA binding to SSB C-terminal tail; AlphaScreen SSBct-PriA binding, biotinylated peptide; inhibition, % at 33 µM; 0.6% of 430,000 active; in the data active means inhibition mostly above about 37%, no sharp cut-off; inactive means mostly below about 20%
Rv3671c inh – inhibits the M. tuberculosis serine protease Rv3671c | AID 2606 | 0.048% of 320,000 active | inhibition, % at 5.96 µM | P9WHR9; in the data active means inhibition above about 38%;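 further: extracellular domain of Rv3671c used as enzyme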
Mtb UGM inh – inhibitors of M. tuberculosis UDP-galactopyranose mutase | inhibition, % at 10 µM | purified UGM, fluorescence polarization probe displacement | AID 504406 | 0.06% of 320,000 active; in the data active means inhibition above about 10%, passing the limit was not always enough; inconclusive means no clear call, values can overlap the other calls
Target sequence (P9WIQ1 whole entry, looked up): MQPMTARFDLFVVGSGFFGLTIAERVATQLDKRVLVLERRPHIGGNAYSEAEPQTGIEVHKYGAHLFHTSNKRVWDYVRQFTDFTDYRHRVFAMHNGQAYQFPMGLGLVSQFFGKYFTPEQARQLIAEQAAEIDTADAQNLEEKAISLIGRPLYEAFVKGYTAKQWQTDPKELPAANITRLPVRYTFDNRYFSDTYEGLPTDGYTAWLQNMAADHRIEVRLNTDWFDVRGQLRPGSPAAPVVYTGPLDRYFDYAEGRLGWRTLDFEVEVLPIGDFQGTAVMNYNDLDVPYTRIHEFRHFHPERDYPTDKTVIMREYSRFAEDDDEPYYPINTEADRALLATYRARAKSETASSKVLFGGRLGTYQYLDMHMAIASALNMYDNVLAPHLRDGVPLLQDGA
Mtb betalactam – beta-lactam sensitization of Mtb H37Rv | M. tuberculosis H37Rv growth with meropenem, percent inhibition | inhibition, % at 25 µM | 0.27% of 330,000 active | AID 434955; call rule not given here;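 further: growth measured after seven days incubation then overnight dye step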
GDH-TPI inh – inhibits GDH-TPI coupling enzymes, artifact for Mtb FBA screen; GDH-TPI coupled enzyme counterscreen, NADH absorbance; inhibition, % at 4.8 µM; 1.2% of 360,000 active; AID 588335; in the data active means inhibition above about 30%
Mtb FBA inh – Mtb fructose-bisphosphate aldolase inhibition; P9WQA3; purified M. tuberculosis FBA, fluorescence read-out; inhibition, % at 1 µM; 2.3% of 360,000 active; in the data active means inhibition above about 27%
Each line names hits and unclear results; the compound was inactive in the other large screens; ! = not confirmed by another sample. Hits are enriched below; roughly 3.2% of the tested compounds scored in any of these assays.

O=C(c1ccccc1Oc1ccc(C(F)(F)F)cc1[N+](=O)[O-])N1CCOCC1	none
COc1ccc(O)c(C=NNC(=O)CSc2nnc(C)n2-c2ccccc2)c1	none (no result: Rv3671c inh, Mtb UGM inh, Mtb betalactam, GDH-TPI inh, Mtb FBA inh)
O=S(=O)(NCC(c1ccsc1)N1CCOCC1)c1ccccc1Cl (centres undefined)	none (no result: Rv3671c inh, Mtb UGM inh, Mtb betalactam, GDH-TPI inh, Mtb FBA inh)
Cc1ccc(C=NNC(=O)c2cc(-c3ccc(C)o3)[nH]n2)cc1	none (no result: Rv3671c inh, Mtb UGM inh, Mtb betalactam, GDH-TPI inh, Mtb FBA inh)
COc1ccccc1N1CCN(C(=O)c2cc3c(s2)-c2ccccc2OC3)CC1	none
COc1ccccc1N1C(=O)C2C(C(=O)c3ccccc3)=NN(c3ccc(C)cc3)C2C1=O (centres undefined)	none
O=C(Nc1ccc2oc(-c3cccnc3)nc2c1)c1ccc(Br)o1	none
COC(=O)c1ccc(C(=O)Nc2ccc(N)cc2N)cc1	PriA SSB inh 40
CN(C)C(CNS(=O)(=O)c1ccc2c(c1)CCCC2)c1ccccc1 (centres undefined)	none (no result: Rv3671c inh, Mtb UGM inh, Mtb betalactam, GDH-TPI inh, Mtb FBA inh)
CN(C(=O)CSc1nc(-c2ccccc2)cn1N)C(c1ccccc1)c1ccccc1	PriA SSB inh 50.0
COc1ccc(OC)c(-n2c(C)cc(/C=C3\C(=N)N4N=C(CC(=O)N5CCOCC5)SC4=NC3=O)c2C)c1	GDH-TPI inh 31.0
O=C(Nc1ncc2c(n1)-c1ccccc1OC2)c1cccc([N+](=O)[O-])c1	none
CCCCN=C[C@]12CCC(O)CC1(O)CCC1[C@@H]2CC[C@]2(C)[C@H](C3C=CC(=O)O3)CCC12O (some centres undefined)	PriA SSB inh 66
COc1ccc(S(=O)(=O)NCCCc2ccc(N(C)C)cc2)cc1Cl	none (no result: Rv3671c inh, Mtb UGM inh, Mtb betalactam, GDH-TPI inh, Mtb FBA inh)
O=C(Cc1cccc2ccccc12)NCc1nnnn1-c1ccc(F)cc1	none (no result: Rv3671c inh, Mtb UGM inh, Mtb betalactam, GDH-TPI inh, Mtb FBA inh)
C=CCn1c(O)c(N=NC(=S)Nc2cccc(OC)c2)c2ccccc21	GDH-TPI inh 35
COc1cc(/C=C/C(=O)Nc2ccc3nc4n(c(=O)c3c2)CCCC4)cc(OC)c1OC	GDH-TPI inh 38.2
COc1cccc2c1cc1c(=O)n(CC(=O)N3CCC(C)CC3)nc(C)n12	Mtb betalactam inconclusive, Mtb FBA inh active
Cc1cc(Nc2ccccc2)c2c([N+](=O)[O-])c(C)cc(C)c2n1	none
O=C(Nc1ccc(N2CCCCC2)c(Cl)c1)c1ccc(N2CCOCC2)c([N+](=O)[O-])c1	none
Cc1cc(-c2ccc(NC(=O)c3ccccc3Oc3ccccc3)c(C)c2)ccc1NC(=O)c1ccccc1Oc1ccccc1	none (no result: Rv3671c inh, Mtb UGM inh, Mtb betalactam, GDH-TPI inh, Mtb FBA inh)
Cc1ccc(C(CC(=O)c2ccco2)SCCO)cc1 (centres undefined)	GDH-TPI inh 33
CC(C)CC(=O)Nc1ccc2oc(-c3cccnc3)nc2c1	Mtb FBA inh 129
COc1ccc(-n2ccnc(SCc3ccc(F)cc3Cl)c2=O)cc1OC	none (no result: Rv3671c inh, Mtb UGM inh, Mtb betalactam, GDH-TPI inh, Mtb FBA inh)
COc1ccc2oc(=O)c(/C(C)=N\Nc3ccccc3)cc2c1	none (no result: Rv3671c inh, Mtb UGM inh, Mtb betalactam, GDH-TPI inh, Mtb FBA inh)
c1ccc(-c2nn(-c3ccccc3)[n+](-c3ccccc3)n2)cc1	none (no result: Rv3671c inh, Mtb UGM inh, Mtb betalactam)
O=c1c2ccccc2nc(COc2ccccc2)n1/N=C/c1ccc(O)c(O)c1	GDH-TPI inh 34 (no result: PriA SSB inh)
Clc1ccc(C2=NN(c3ccccc3)C(c3ccco3)C2)cc1 (centres undefined)	Mtb FBA inh 161
N#Cc1nc(-c2cccc(Cl)c2)oc1N1CCC(C(N)=O)CC1	Mtb FBA inh active
O=S(=O)(c1ccccc1)N1N=C(c2ccc(Cl)cc2)CC1c1ccco1 (centres undefined)	none (no result: Rv3671c inh, Mtb UGM inh, Mtb betalactam)
COc1ccc(Cl)cc1Nc1nc2c(c(=O)[nH]c(=O)n2C)n1CC(=O)O	none (no result: Rv3671c inh, Mtb UGM inh, Mtb betalactam, GDH-TPI inh, Mtb FBA inh)
CCC(=O)Nc1ccc2oc(-c3cccnc3)nc2c1	Mtb FBA inh 172
CCCCCOc1ccc(C(O)=C(C#N)c2nc3ccccc3n2C)cc1	none (no result: Rv3671c inh, Mtb UGM inh, Mtb betalactam, GDH-TPI inh, Mtb FBA inh)
CC(C)(C)C1CCC(=NNc2ccc(S(N)(=O)=O)cc2[N+](=O)[O-])CC1 (centres undefined)	PriA SSB inh 45
O=C(Nc1cnn(CC2CCOCC2)c1)c1cc2ccccc2o1	none (no result: Rv3671c inh, Mtb UGM inh, Mtb betalactam, GDH-TPI inh, Mtb FBA inh)
CCOc1cc(C(=O)NC(=S)Nc2cccnc2)cc(OCC)c1OCC	none
CCOc1ccc(-c2nc(C#N)c(N3CCCC3)o2)cc1	none (no result: Rv3671c inh, Mtb UGM inh, Mtb betalactam, GDH-TPI inh, Mtb FBA inh)
COc1ccc(Cl)cc1NC(=O)CC(C)=NNC(=O)CC#N	none (no result: Rv3671c inh, Mtb UGM inh, Mtb betalactam, GDH-TPI inh, Mtb FBA inh)
CC(=O)N1N=C(c2cccc(NS(C)(=O)=O)c2)CC1c1cccs1 (centres undefined)	GDH-TPI inh 65
CCOc1ccc2nc(N(CCN(C)C)C(=O)c3ccc4c(c3)CCCC4)sc2c1	PriA SSB inh 54.5!
CCc1ccc(OCC(=O)Nc2cccc3c2CCCC3)cc1	PriA SSB inh 51
Cc1cccc(C(=O)Nc2ccc(OC(C)C)cc2)c1	none (no result: Rv3671c inh, Mtb UGM inh, Mtb betalactam, GDH-TPI inh, Mtb FBA inh)
O[C@@H](CN1CCN(Cc2ccccn2)CC1)c1ccco1	none (no result: Rv3671c inh, Mtb UGM inh, Mtb betalactam, GDH-TPI inh, Mtb FBA inh)
COc1ccc(-c2csc(NC(=O)c3cc(C)on3)c2C#N)cc1OC	GDH-TPI inh 38.1
COCCNC(=O)/C(C#N)=C1\N=C(NC(=O)c2ccco2)c2ccccc21	GDH-TPI inh 45.1 (no result: PriA SSB inh, Rv3671c inh, Mtb UGM inh, Mtb betalactam)
CN(C)/C=C1\N=C(c2ccc(Cl)cc2Cl)OC1=O	none (no result: Mtb betalactam)
CC(=O)c1ccc(NS(=O)(=O)c2ccc(N/C=C/C(=O)c3ccc(F)cc3)cc2)cc1	GDH-TPI inh 61
C=CCn1c(=NC(=O)c2ccco2)sc2cc(F)ccc21	none (no result: Rv3671c inh, Mtb UGM inh, Mtb betalactam, GDH-TPI inh, Mtb FBA inh)
